Compound activity deposited in PubChem by National Center for Advancing Translational Sciences (NCATS).
Hits are enriched below; roughly 2.7% of the tested compounds scored in any of these assays.
ALOX12 inh: Primary qHTS assay for inhibitors of human arachidonate 12S-lipoxygenase (ALOX12): Round 2. 580,000 compounds, 1.1% hits. purified 12hLO, xylenol orange hydroperoxide absorbance. Potency, µM (titrated, usually from 108 µM), without a hit: at the top dose activity change, negative = inhibition, most hits filed as inhibitors. AID 1671190, 2021; note: % is set by controls: 0 for no effect and ±100 for the full control effect
Target sequence (P18054 whole entry, looked up): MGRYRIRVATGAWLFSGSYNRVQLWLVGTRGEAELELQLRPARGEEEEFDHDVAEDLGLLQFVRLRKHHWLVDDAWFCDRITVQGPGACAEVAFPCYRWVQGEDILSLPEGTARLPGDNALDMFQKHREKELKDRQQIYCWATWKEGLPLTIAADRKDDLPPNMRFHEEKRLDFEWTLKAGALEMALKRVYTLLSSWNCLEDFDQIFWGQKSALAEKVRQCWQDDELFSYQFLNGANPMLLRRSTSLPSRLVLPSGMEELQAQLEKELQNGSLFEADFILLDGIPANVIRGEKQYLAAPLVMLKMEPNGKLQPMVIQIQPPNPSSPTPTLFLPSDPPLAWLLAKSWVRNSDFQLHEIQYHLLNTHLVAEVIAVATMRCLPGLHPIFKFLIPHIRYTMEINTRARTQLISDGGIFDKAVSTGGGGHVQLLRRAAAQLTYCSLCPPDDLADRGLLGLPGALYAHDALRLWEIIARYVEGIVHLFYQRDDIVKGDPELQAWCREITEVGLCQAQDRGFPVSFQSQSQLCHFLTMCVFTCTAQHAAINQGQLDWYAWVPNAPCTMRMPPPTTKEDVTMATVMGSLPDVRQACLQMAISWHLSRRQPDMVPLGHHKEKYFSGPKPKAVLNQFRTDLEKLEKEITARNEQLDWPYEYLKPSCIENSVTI
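Purified human 12hLO (150 nM final) in 25 mM Hepes, 0.01% Triton X-100, pH 7.0 was preincubated 15 min at room temperature with compound. Then 40 uM arachidonic acid was added, 30 min. Hydroperoxide was read by Fe-XO absorbance ratio 573/405 nm.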
TGFb inhibitor: qHTS for Inhibitors of TGF-b; Potency, µM (doses to about 46.1 µM), for the others: at the top dose activity, negative = inhibition, usual class: inhibitors; 410,000 compounds, 1.2% hits; HepG2 CAGA-GFP TGF-b/SMAD3 reporter, GFP fluorescence, 18 h; TGF-beta stimulated, 500 pg/mL final; note: % is set by controls: 0 for no effect and ±100 for the full control effect; nearly all actives have a fitted effect of over 65% in size
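Per well, imaged GFP fluorescence of HEPG2 CAGA-GFP cells gives the signal; cells get compound, then TGF-beta (500 pg/mL final), 18 h at 37 degrees C; %Activity versus -TGF-beta and +DMSO controls.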
HepG2 tox-1: qHTS for Inhibitors of TGF-b: Cytotox Counterscreen | 410,000 compounds, 0.76% hits | HepG2 CAGA-GFP viability, ATP luminescence, 18 h | Potency, µM (top dose mostly 46.1 µM), for inactives: at the top dose activity change, negative = cytotoxicity, actives largely listed as cytotoxic
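HepG2 CAGA-GFP cells (1000/well, DMEM with 1% FBS) received compound, then TGF-beta at 500 pg/mL final, and were incubated 18 hours at 37 degrees C. Viability was read by CellTiter-Glo luminescence. Media-only wells were set as complete cell-killing and DMSO as no toxicity.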
ATXN2 expr inh: Primary qHTS for Inhibitors of ATXN expression | 360,000 compounds, 0.72% hits | HEK-293 ATXN2-luciferase reporter, luminescence, 24 h | Potency, µM (titrated, usually from 57 µM), for inactives: at the top dose activity change, negative = inhibition, actives largely listed as inhibitors; note: % is set by controls: 0 for no effect and ±100 for the full control effect; nearly all actives have a fitted effect of over 55% in size
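qHTS (up to 57 uM final) was run with 24 h compound exposure of reporter cells at 37 °C. Each well was multiplexed: SteadyGlo luminescence measured ATXN2-luciferase expression after a fluorogenic Gly-Phe-AFC viability readout (25 uM final).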
S2 tox: Viability Counterscreen for Primary qHTS for Inhibitors of ATXN expression; S2 cells (HEK-293 line with an ATXN2-luciferase reporter) viability, CellTiter-Fluor protease fluorescence, 24 h; Potency, µM (top dose mostly 56.7 µM), most hits filed as cytotoxic; 400,000 compounds, 0.49% hits; note: nearly all actives have a fitted effect of over 40% in size
TGFb CAGA inh: qHTS for Inhibitors of TGF-b: Confirmation of Cherry Picks; shares compounds with TGFb inhibitor; HepG2 CAGA-GFP TGF-b reporter, GFP fluorescence, 18 h; cells stimulated with TGF-beta, 500 pg/mL; Potency, µM (series often up to 46.1 µM), inactives show at the top dose activity, negative = inhibition, hits mostly inhibitors; 1,600 compounds, 63% hits; AID 720534, 2013; note: % is set by controls: 0 for no effect and ±100 for the full control effect; nearly all actives have a fitted effect of over 65% in size
HepG2 tox-2: qHTS for Inhibitors of TGF-b: Cytotox Counterscreen for Cherry Picks; shares compounds with TGFb inhibitor; HepG2 CAGA-GFP viability, ATP luminescence, 18 h; cells stimulated with TGF-beta, 500 pg/mL; Potency, µM (titrated, usually from 46.1 µM), for the others: at the highest dose activity, negative = cytotoxicity, hits mostly inhibitors; 1,600 compounds, 27% hits; AID 720535, 2013; note: % is set by controls: 0 for no effect and ±100 for the full control effect; nearly all actives have a fitted effect of over 70% in size
CCL64 TGFb inh: qHTS for Inhibitors of TGF-b: CCL64 Cells Orthogonal Assay for Cherry Picks | shares compounds with TGFb inhibitor | CCL64 CAGA-GFP reporter, TGF-b stimulated, GFP fluorescence, 18 h | Potency, µM (highest dose often 46.1 µM), for inactives: at the top dose activity, negative = inhibition, usual class: inhibitors | 1,600 compounds, 41% hits; note: nearly all actives have a fitted effect of over 65% in size
TGFb COP inh: qHTS for Inhibitors of TGF-b: Hit Validation in HepG2 Cells using COP promoter; Potency, µM (titrated, usually from 46.1 µM), without a hit: at the highest dose activity, negative = inhibition, actives largely listed as inhibitors; shares compounds with TGFb inhibitor; 1,600 compounds, 3% hits; AID 720537, 2013; HepG2 COP-GFP TGF-b reporter, GFP fluorescence, 18 h; cells stimulated by added recombinant TGF-beta; note: nearly all actives have a fitted effect of over 70% in size
* = called active by the depositor; i = inactive; ? = inconclusive; . = not tested or not shown; [ ] = dose if it differs, or a comment. Calls come from the whole dose curve; as a rule, active = well fitted curve in the direction sought with a large enough effect; inconclusive = small, poorly fitted or top-dose-only effect, or another doubt; inactive = no such curve, though single readings can be large; an effect the other way counts as inactive or inconclusive. Potency is the fitted concentration of half-maximal effect.

SMILES	ALOX12 inh	TGFb inhibitor	HepG2 tox-1	ATXN2 expr inh	S2 tox	TGFb CAGA inh	HepG2 tox-2	CCL64 TGFb inh	TGFb COP inh
CCOC(=O)c1cc([N+](=O)[O-])sc1NC(=O)c1ccc(S(=O)(=O)N2CC3(C)CC2CC(C)(C)C3)cc1 (centres undefined)	3.2%	?	5.7%	-24.7%	?	?	?	?	-8.0%
CC1(C)N=C(N)N=C(N)N1c1ccc(OCC(=O)N2CCOCC2)cc1	-9.8%	0.4%	-54.9%	.	i	.	.	.	.
N#CC(C(=O)c1ccc(SC(F)F)cc1)c1ccccn1 (centres undefined)	-6.3%	.	.	.	.	.	.	.	.
O=C1/C(=C/c2ccccc2[N+](=O)[O-])COc2ccccc21	-9.6%	7.94µM*	-22.9%	21.2µM*	23.8µM*	2.06µM*	10.3µM*	2.31µM*	4.3%
O=C(c1ccc(Cl)cc1)c1cc([N+](=O)[O-])ccc1N1CCOCC1	-13.0%	11.2µM*	11.9%	-27.5%	i	7.31µM*	-2.0%	?	-3.4%
COc1ccc2c(c1)CC/C(=C/c1ccncc1)C2=O	.	-24.8%	-26.8%	-10.9%	i	.	.	.	.
Cc1cccc(S(=O)(=O)Nc2nc3ccccc3nc2NCc2ccccc2Cl)c1	-28.7%	.	.	.	.	.	.	.	.
Cc1cccc(C)c1-n1nnnc1C(c1cccs1)N1CCN(C/C=C/c2ccccc2)CC1 (centres undefined)	?	?	-28.9%	-13.5%	i	?	-16.6%	20.6µM*	7.4%
Cc1cccc(N2CCN(C(=O)c3ccc(S(=O)(=O)N(C)c4ccccc4)cc3)CC2)c1C	-16.9%	5.62µM*	-2.5%	-19.8%	i	9.2µM*	-20.5%	?	20.1%
COc1ccc(C(=O)/C=C/C(=O)N(Cc2ccc(F)cc2)C(C(=O)NC2CCCCC2)c2ccncc2)c(O)c1 (centres undefined)	.	10µM*	1.7%	-28.9%	?	?	-18.2%	13µM*	35.1%
CC(C)N1CCc2c(sc(NC(=O)c3nc4ccccc4s3)c2C(N)=O)C1	-1.2%	1.5%	-30.7%	-8.0%	i	.	.	.	.
CC(=O)Nc1cccc(NC(=O)Cc2cccs2)c1	?	-2.7%	2.9%	.	i	.	.	.	.
CCOc1ccc(NC(=O)c2ccc(NC(=S)NC3CC3)cc2)cc1	-15.2%	-13.3%	2.0%	-31.0%[11.3 µM]	i	.	.	.	.
Cc1ccc(NC(=O)CCN2C(=O)NC3(CCCC3)C2=O)cc1	?	-0.2%	-6.8%	-0.8%	i	.	.	.	.
CCN(CC)S(=O)(=O)c1ccc(C(=O)Nc2c(C)cc(Br)cc2Cl)cc1	7.5%	.	.	.	.	.	.	.	.
O=S(=O)(c1ccc(Oc2ccc3ccccc3c2)nc1)N1CCCCC1	-16.5%	.	.	.	.	.	.	.	.
O=C1C=C(Nc2ccccc2)C(=O)c2ccccc21	17.9%	3.98µM*	5.01µM*	-16.5%	?	6.51µM*	14.6µM*	?	-65.3%
Cc1ccc([N+](=O)[O-])cc1S(=O)(=O)N1CCNCC1	2.5%	2.1%	3.1%	-4.8%	i	.	.	.	.
CC1CCCN(C(=O)CSc2nnc(-c3ccccc3)o2)C1 (centres undefined)	1.6%	.	.	.	.	.	.	.	.
CC(=O)C12CC3CC(C1)CC(C(C)=O)(C3)C2	-64.1%	.	.	.	.	.	.	.	.
CCOc1ccc(CCN2C(=S)N([C@@H](Cc3ccc(O)cc3)CN3CCC[C@@H]3CN3C(=S)NC[C@@H]3CC(C)C)C[C@@H]2CC(C)C)cc1	-53.3%	4.47µM*	-9.6%	?	?	?	-19.1%	16.4µM*	21.1%
Cn1cc([N+](=O)[O-])c(C(=O)Nc2sc3c(c2C#N)CCC3)n1	-23.4%	8.91µM*	17.4%	.	i	13µM*	7.31µM*	1.8%	69.8%
COC(=O)c1nc2ccccc2nc1N1CCN(c2ccc(F)cc2)CC1	-7.2%	.	.	.	.	.	.	.	.
Cc1[nH]n(-c2ccccc2)c(=S)c1C=NCCCN=Cc1c(C)[nH]n(-c2ccccc2)c1=S	11.2µM*	0.562µM*	-39.8%	?	?	-4.4%	-2.7%	-18.3%	7.5%
CCc1cc(OCCN(C)C)ccc1Cl	?	-3.4%	1.1%	-28.7%	i	.	.	.	.
